PABP FP inh: blocks human PABP binding to poly(A) RNA; fluorescence polarization; calls only at 35 µM; 290,000 compounds, 1% hits; AID 2014;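 note: calls also rest on retests at 20 µM and on dose response follow-up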
Target sequence (P11940 whole entry, looked up): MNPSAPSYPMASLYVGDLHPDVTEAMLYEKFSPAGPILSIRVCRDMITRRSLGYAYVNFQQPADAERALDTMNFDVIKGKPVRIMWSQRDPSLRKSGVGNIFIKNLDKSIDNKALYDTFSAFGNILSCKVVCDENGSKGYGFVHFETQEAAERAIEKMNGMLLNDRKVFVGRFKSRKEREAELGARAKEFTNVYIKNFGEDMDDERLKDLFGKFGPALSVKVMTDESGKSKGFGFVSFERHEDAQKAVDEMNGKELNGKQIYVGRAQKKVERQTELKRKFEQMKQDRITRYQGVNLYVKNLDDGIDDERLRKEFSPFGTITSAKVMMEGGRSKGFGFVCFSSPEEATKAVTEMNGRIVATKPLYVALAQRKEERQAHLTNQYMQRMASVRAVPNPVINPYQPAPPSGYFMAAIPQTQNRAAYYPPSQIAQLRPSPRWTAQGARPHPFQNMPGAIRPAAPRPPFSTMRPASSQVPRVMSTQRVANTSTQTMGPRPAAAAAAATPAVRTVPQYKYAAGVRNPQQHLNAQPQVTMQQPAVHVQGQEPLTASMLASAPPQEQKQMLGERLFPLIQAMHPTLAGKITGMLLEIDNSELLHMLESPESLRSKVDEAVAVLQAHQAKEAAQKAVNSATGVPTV
AI-2 QS modul: modulators of Vibrio harveyi AI-2 quorum sensing system; Vibrio harveyi JMH597 AI-2 luminescence/OD600 ratio, 9 h; stronger effect = lower value; strain lacks LuxN and CqsS sensors; 0 = neutral-control median; activity change, % at 7.5 µM; 300,000 compounds, 0.4% hits; in the data active = activity change below about -75%, passing the limit was not always enough;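 note: luminescence divided by OD600 gain over 9 h not by final OD600 alone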
PHOSPHO1 block: blocks human PHOSPHO1 phosphatase activity; Q8TCT1; recombinant PHOSPHO1, absorbance phosphatase assay; inhibition, % at 13.3 µM; 290,000 compounds, 1.1% hits; AID 1565; in the data active = inhibition above about 60%
eIF4H inh: inhibitors of RNA binding by human eIF4H; Q15056; 290,000 compounds, 0.94% hits; eIF4H fluorescence polarization binding assay; AID 2012; inhibition, % at 35 µM;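 note: calls also rest on retests at 20 µM and on dose response follow-up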
PABP1 MLLE inh: inhibitors of microRNA-mediated deadenylation, human PABP1 MLLE binding; P11940; GST-MLLE / FITC-PAM2 fluorescence polarization; inhibition, % at 20 µM; 360,000 compounds, 0.36% hits; AID 588489; in the data active = inhibition above about 35%, passing the limit was not always enough;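 note: plate controls were DMSO wells with GST-MLLE for no effect and wells lacking GST-MLLE protein for full effect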
ABCB6 inh MLPCN: inhibitors of human ABC transporter ABCB6 | K562-ABCB6 porphyrin accumulation, flow cytometry, 1 h; stronger effect = lower value | fluorescence ratio to DMSO, % at 10 µM | 360,000 compounds, 0.19% hits | AID 602162;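 active = fluorescence ratio to DMSO below 75%, the collection mean minus 3 SD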;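 note: signal is porphyrin accumulated inside mitochondria; 100% equals median channel fluorescence of DMSO control wells; lower ratio means ABCB6 inhibition with less porphyrin fluorescence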
ABCB6 blocker 1: human ABCB6 transporter inhibition; shares compounds with ABCB6 inh MLPCN; K562-ABCB6 porphyrin accumulation, flow cytometry, 1 h; stronger effect = lower value; ratio response (% of DMSO), % at 10 µM; 700 tested, under 10 active;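 active = repeat-averaged ratio response below 75% of DMSO, the collection mean minus 3 SD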;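 note: median porphyrin fluorescence at 575 nm with 488 nm excitation from mitochondria; lower ratio means less porphyrin signal so ABCB6 inhibition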
The depositor's hits bear a star; i = inactive; ? = inconclusive; . = no result given. The list is not random: actives were taken first. Their share in the collection is about 2.6%. Unless noted, the rule behind the calls is not given here.

SMILES	PABP FP inh	AI-2 QS modul	PHOSPHO1 block	eIF4H inh	PABP1 MLLE inh	ABCB6 inh MLPCN	ABCB6 blocker 1
Cc1nc2c(C(=O)N3CCOCC3)cnn2c(C)c1Cc1ccc(Cl)cc1	i	13	41	-3	-10	89	99
C#CCOc1ccc(CNC[C@H]2O[C@@H](n3ccc(=O)[nH]c3=O)[C@H](O)[C@@H]2O)cc1	.	.	.	.	-10	100	.
CC(C)Oc1cccc(NC(=O)C2(C)CCN2C(=O)C(C)C)c1 (centres undefined)	.	.	.	.	11	97	.
COC(=O)C1CCN(C2CN(Cc3ccc(F)cc3)S(=O)(=O)C2)CC1 (centres undefined)	.	.	.	.	12	97	.
CN1/C(=C\C(=O)Nc2ccc(F)cc2)C(C)(C)c2ccccc21	i	8	-6	2	3	100	.
O=C(C1=NN(c2ccccc2)C2C(=O)N(c3ccc(Cl)cc3)C(=O)C12)c1ccccc1 (centres undefined)	i	.	11	?	13	100	.
COc1ccc(S(=O)(=O)Nc2c(NC3CCCCC3)c3ccccc3oc2=O)cc1	i	15	10	3	-1	71*	98
Cc1ccc(C2CC(c3ccc(Cl)cc3)=NNC2=O)cc1 (centres undefined)	i	-73	10	-2	13	98	.
Cc1cccc(S(=O)(=O)NC(=O)C2(C)CCN2C(=O)Cc2ccc(Cl)cc2Cl)c1 (centres undefined)	.	.	.	.	-3	104	101
Cc1cc(C)c(Cc2c(C)nc3c(C(=O)NCc4ccco4)cnn3c2C)c(C)c1	i	4	20	5	8	95	99
COCc1cc(C)nc(SCC(=O)N2CCC(C)CC2)c1C#N	i	-3	7	-1	-3	58*	102
Cc1cccc(C(=O)OCC(=O)NCCCc2ccccc2)c1O	i	4	-3	2	8	18*	100
Cc1ccc2cc(CN(Cc3ccc4c(c3)OCO4)Cc3nnnn3Cc3ccco3)c(=O)[nH]c2c1C	i	6	3	-2	-16	94	.
COC(=O)CCC(=O)Nc1cc(Cl)cc(Cl)c1	i	16	39	-2	2	72*	100
O=C(CSc1nc2c(c(=O)[nH]1)CCCC2)Nc1ccc(Cl)cc1F	i	-15	11	-3	-14	70*	104
CCOC(=O)C1Nc2c(F)cc(C)cc2C2C=CCC12 (centres undefined)	.	45	.	.	.	.	.
Cc1ccc(S(=O)(=O)N2C[C@H]3C(=O)C[C@@H](c4ccccc4)N(S(=O)(=O)c4ccc(C)cc4)[C@H]3C[C@H]2c2cccs2)cc1	.	.	.	.	2	102	.
Cc1ccc(Cl)c(NC(=O)COC(=O)c2ccccc2C(=O)c2ccc(Cl)c([N+](=O)[O-])c2)c1Cl	i	-1	-16	1	-12	99	.
O=c1[nH]c(SCc2ccccc2F)nc2ccccc12	i	24	37	-2	-2	100	.
O=S(=O)(c1ccc2ccccc2c1)N1CCN(C2CCN(Cc3ccccc3)CC2)CC1	i	17	15	12	3	48*	97
O=C1N(CCCN2C(=O)C3(OCCO3)c3ccccc32)c2ccccc2C12OCCO2	i	10	24	-9	-10	68*	103
CCN(CC)S(=O)(=O)c1ccc(C)c(NC(=O)CN2C(=O)NC3(CCCC3)C2=O)c1	i	5	37	-3	-3	74*	96
CC(=O)N1C(=O)C2(C(C#N)=C(N)Oc3c2c(C)nn3-c2ccccc2)c2ccccc21 (centres undefined)	i	13	-5	-18	4	44*	101
Cc1ccc2oc(=O)c3cnn(CC(=O)NCCc4ccsc4)c3c2c1	i	2	1	0	0	54*	103
COc1ccccc1OCc1ccc(C(=O)N2N=C(C(F)F)CC2(O)C(F)F)o1 (centres undefined)	i	27	17	-9	11	108	99
SMILES	PABP FP inh	AI-2 QS modul	PHOSPHO1 block	eIF4H inh	PABP1 MLLE inh	ABCB6 inh MLPCN	ABCB6 blocker 1
CCCCCCn1cc(CN2CC(N(C)CCC)CS2(=O)=O)nn1 (centres undefined)	.	.	.	.	.	98	.
CC1(C(=O)NS(=O)(=O)c2cccc(C#N)c2)CCN1C(=O)CCc1ccccc1 (centres undefined)	.	.	.	.	6	99	101
COC(=O)C1=CNC=C(C(=O)OC)C1c1cccc2ccccc12	i	-2	33	0	-6	71*	105
Cc1cccc(S(=O)(=O)NC(=O)C2(C)CCN2C(=O)Cc2ccccc2)c1 (centres undefined)	.	.	.	.	-1	99	102
Cc1cc(O)c(C(C)C)cc1NC(=O)Cn1nc(C)c2ccccc2c1=O	i	-40	29	4	-3	74*	101
CCN(CC)C(=O)c1cccc(-c2csc(C(C)(O)c3ccc(F)c(F)c3)n2)c1 (centres undefined)	.	.	.	.	-5	96	.
COc1cc(C(=O)N2CCN(C/C=C/c3ccccc3)CC2)cc(OC)c1OC	i	11	-7	2	1	96	.
O=C(NC1CCCCC1)C(Cc1ccccc1)NS(=O)(=O)c1cccs1 (centres undefined)	i	21	14	6	-6	99	.
Cn1nc(-c2ccc(C(=O)N3CCN(CCO)CC3)cc2)c2ccccc2c1=O	i	5	22	3	10	72*	97
O=C(O)CC/C(=C\c1ccc(Cl)c([N+](=O)[O-])c1)c1nc2ccccc2s1	i	29	-21	-7	8	72*	101
CC1(c2nnnn2Cc2ccccc2)CCC(=O)N1CCc1ccccc1F (centres undefined)	.	.	.	.	.	102	.
CC1(C(=O)NS(=O)(=O)c2ccc(Cl)s2)CCN1C(=O)C1(c2ccc(Cl)cc2)CCC1 (centres undefined)	.	.	.	.	-15	95	100
CC(C)(C)c1ccc(Cn2nnc3c(=O)[nH]c(C4CCN(C(=O)c5ccco5)CC4)nc32)cc1	i	35	22	-17	0	94	100
COc1ccc(CC(=O)Nc2c3c(nn2-c2ccccc2C)CS(=O)C3)cc1 (centres undefined)	i	31	2	4	4	59*	99
CC(C)(C)c1ccc(CC(=O)N2CCC2(C)C(=O)NS(=O)(=O)c2cccc(F)c2)cc1 (centres undefined)	.	.	.	.	9	98	102
CCOC(=O)C1CCN(S(=O)(=O)c2ccc(C(=O)OC)cc2)CC1	i	32	-22	3	4	98	97
Nc1[nH]c(C(=O)c2ccccc2)c(-c2ccc(Br)cc2)c1C(=O)c1ccc(Br)cc1	.	.	.	.	.	103	.
CCOC(=O)C1CCN(S(=O)(=O)c2cc(Cl)c(C)cc2OC)CC1	i	11	10	2	2	92	98
O=C(CCN1C(=O)S/C(=C\c2ccccc2)C1=O)NCCCn1ccnc1	i	33	22	-7	-1	93	.

Screening results: PubChem, several laboratories
